Measurements taken from PubChem BioAssay (NCATS).
Values joined by “and” are separate entries in the source; they are usually repeats but may differ in a detail not shown here. Equal entries are not always repeated. Records with an inconclusive call do not appear. Active and inactive are the calls of the source. Unless noted, calls follow the shape of the dose curve; as a rule, active = well fitted curve in the direction sought with a large enough effect; inconclusive = small, poorly fitted or top-dose-only effect, or another doubt; inactive = no such curve, though single readings can be large; an effect the other way counts as inactive or inconclusive.

Key:
[1] = molecular target: Estrogen receptor (Homo sapiens) (UniProt P03372); experiment: qHTS assay for small molecule antagonists of estrogen receptor alpha signaling (AID 588513; active = well fitted curve in the direction sought with a large enough effect in the signal ratio, with a control signal flat, not every such curve was filed as active; the % refers to the signal ratio; also: % is scaled to controls: 0 for no effect and ±100 for the full control effect)
Method in brief: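 Antagonist mode: inhibition of 0.5 nM 17-beta-estradiol-driven beta-lactamase reporter in HEK 293 ER-alpha-UAS-bla cells, 18 h at 37C, CCF4 readout after 2 h at RT. Normalised to estradiol and DMSO; titration fitted to Hill.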

[2] = molecular target: Estrogen receptor (Homo sapiens) (UniProt P03372); experiment: qHTS assay for small molecule agonists of estrogen receptor alpha signaling (AID 588514; calls by dose curve;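 also: 0% = vehicle only and 100% = reference agonist; nearly all actives have a fitted effect of over 70% in size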)
Method in brief: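 Read-out: CCF4 fluorescence from a beta-lactamase reporter in ER-alpha-UAS-bla HEK 293 cells after 18 hrs of compound exposure at 37 C. Normalized to 20 nM 17-beta-estradiol (100%) and DMSO (0%).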

[3] = molecular target: Glucocorticoid receptor (Homo sapiens) (UniProt P04150); experiment: qHTS assay for small molecule antagonists of glucocorticoid receptor signaling (AID 588533; active = well fitted inhibition curve with a large enough effect in the signal ratio, with a control signal flat, not every such curve was filed as active; the % refers to the signal ratio;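 also: cells stimulated with 2 nM dexamethasone as agonist; % is scaled to controls: 0 for no effect and ±100 for the full control effect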)
Method in brief: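 Antagonist-mode qHTS: compound titrations added to GRE-bla HeLa cells, then dexamethasone 2 nM final; 18 h, 37 C. CCF4 FRET fluorescence normalized to dexamethasone and DMSO; IC50 from Hill fit.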

[4] = qHTS assay for small molecule antagonists of peroxisome proliferator-activated receptor delta signaling (AID 588535; active = well fitted inhibition curve with a large enough effect in the signal ratio, with a control signal flat, not every such curve was filed as active; the % refers to the signal ratio;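 as to max response: cells co-treated with a PPAR-delta agonist as stimulator during compound exposure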); conditions: HEK293T PPARd-UAS-bla, beta-lactamase FRET ratio, 18 h; 460 nm channel
Method in brief: (§1)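 Compounds tested in titration on PPAR-delta-UAS-bla HEK293T cells grown in charcoal/dextran-stripped serum (2%); beta-lactamase activity read via CCF4 emission at 460 and 530 nm.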

[5] = molecular target: Peroxisome proliferator-activated receptor delta (Homo sapiens) (UniProt Q03181); experiment: as above
Method in brief: as §1

[6] = qHTS assay for small molecule agonists of retinoid X receptor alpha signaling (AID 588544; calls by dose curve;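 as to activation: 0% = DMSO basal wells and 100% = reference agonist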); conditions: HEK293T RXRa-UAS-bla, beta-lactamase reporter, 18 h; 530 nm emission
[7] = molecular target: Retinoic acid receptor RXR-alpha (Homo sapiens) (UniProt P19793); experiment: as above
[8] = molecular target: Thyroid hormone receptor beta (Homo sapiens) (UniProt P10828); experiment: qHTS assay for small molecule agonists of thyroid hormone receptor beta signaling (AID 588545; calls by dose curve)
Method in brief: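 Agonist activity was read as beta-lactamase CCF4 fluorescence (405 ex, 460/530 em), scaled between DMSO (0%) and 10 nM T3 (100%), then Hill-fitted for EC50 and efficacy. HEK 293 TR-UAS-bla cells in 2% charcoal/dextran FBS medium were exposed 18 h at 37 C.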

[9] = qHTS assay for small molecule antagonists of retinoid X receptor alpha signaling (AID 588546; active = well fitted inhibition curve with a large enough effect in the signal ratio, with a control signal flat, not every such curve was filed as active; the % refers to the signal ratio;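 also: cells stimulated with 9-cis-retinoic acid as agonist; % is scaled to controls: 0 for no effect and ±100 for the full control effect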); conditions: HEK293T RXRa-UAS-bla, beta-lactamase ratio, antagonist mode; measured here: W530 green channel, cytotoxicity proxy
Method in brief: (§2)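 Beta-lactamase reporter inhibition, read as CCF4 fluorescence ratio (ex 405, em 460/530 nm) after 2 h at RT. HEK293T UAS-bla cells, 2500/well, were stimulated with 9-cis-RA at 500 or 100 nM final alongside test compound for 18 h at 37 C.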

[10] = molecular target: Retinoic acid receptor RXR-alpha (Homo sapiens) (UniProt P19793); experiment: as above; conditions: HEK293T RXRa-UAS-bla, beta-lactamase ratio, antagonist mode
Method in brief: as §2

[11] = qHTS assay for small molecule activators of the nuclear factor-kappa B (NF-kB) signaling pathway (AID 651749; active = well fitted activation curve with a large enough effect in the signal ratio; the % refers to the signal ratio; also: series mostly up to about 77 µM; % of control where 0% means no effect); conditions: NF-kB-bla ME-180 cells, beta-lactamase FRET ratio, 16 h; activation: stronger effect = higher value
Method in brief: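 Beta-lactamase reporter expression, controlled by NF-kB response elements in ME-180 cells, was quantified fluorometrically via FRET disruption; cells at 2,000/well had been incubated with 23 nL test compound for 16 hr.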

[12] = molecular target: Peroxisome proliferator-activated receptor alpha (Homo sapiens) (UniProt Q07869); experiment: qHTS assay for small molecule agonists of the peroxisome proliferator-activated receptor alpha (PPARalpha) signaling pathway (AID 651778); conditions: PathHunter PPARalpha complementation, chemiluminescence, 6 h; max response: stronger effect = higher value; also: % of control where 0% means no effect
Method in brief: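 Cells plated at 2,000/well and held overnight at 37 C, 5% CO2, then compound added by pin tool for 6 hr; after PathHunter detection reagent and 60 min at room temperature, chemiluminescence from enzyme complementation was read.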

[13] = qHTS assay for small molecule agonists of the antioxidant response element (ARE) signaling pathway measured by Nrf2-dependant transcriptional activity - cell viability counter screen (AID 720653; active = well fitted curve in the direction sought with a large enough effect in the repeat runs; an effect the other way counts as inactive or inconclusive; also: % is scaled to controls: 0 for no effect and ±100 for the full control effect); conditions: ARE-bla HepG2 viability, CellTiter-Glo ATP luminescence, 16 h; max response: stronger effect = lower value
Method in brief: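 ARE-bla HepG2 cells (2,000/well) rested 5 hrs at 37C/5% CO2, then exposed to compounds in DMSO for 16 hrs. Viability was read in the same wells as intracellular ATP by luminescence, 30 min at room temperature after reagent addition.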

[14] = qHTS assay for cell viability of HEK293 cells (AID 743288); conditions: ATP luminescence (CellTiter-Glo), 18 h; max response: stronger effect = lower value; also: % is scaled to controls: 0 for no effect and ±100 for the full control effect; nearly all actives have a fitted effect of over 50% in size
Method in brief: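 Readout is luciferase-coupled ATP content (CellTiter-Glo luminescence, 30 min room temperature) as a measure of metabolically competent cells. Parental HEK293 cells were plated 5 h or more before compound addition, then treated 18 h at 37 C.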

[15] = molecular target: Nuclear receptor subfamily 1 group I member 2 (Rattus norvegicus) (UniProt Q9R1A7); experiment: qHTS assay for small molecule activators of the rat pregnane X receptor (rPXR) signaling pathway (AID 651751; call rule not given here; also: 0% is about no effect); conditions: rPXR reporter cells, luciferase (One-Glo), 24 h
[16] = qHTS assay for small molecule activators of the human pregnane X receptor (PXR) signaling pathway (AID 720659; call rule not given here; also: 0% is about no effect)
[17] = molecular target: Peroxisome proliferator-activated receptor gamma (Homo sapiens) (UniProt P37231); experiment: qHTS assay for small molecule agonists of peroxisome proliferator-activated receptor gamma signaling (AID 588536; active = well fitted curve in the direction sought with a large enough effect in the signal ratio, with a control signal flat, not every such curve was filed as active; the % refers to the signal ratio;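 also: 0% = DMSO basal wells and 100% = rosiglitazone at 2 µM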)
Method in brief: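 Using GeneBLAzer HEK293 cells, response was quantified by CCF4 fluorescence and normalized between basal DMSO (0%) and rosiglitazone 2 uM (100%); curves yielded half-maximal stimulation concentration and efficacy.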

[18] = qHTS assay for environmental chemicals that activate the Aryl hydrocarbon Receptor (AhR) signaling pathway (AID 651777); conditions: 1A2-DRE human hepatoma cells, luciferase, 24 h; activation: stronger effect = higher value; also: % of control where 0% means no effect; nearly all actives have a fitted effect of over 15% in size
Method in brief: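 AhR activation is scored as a rise in luciferase from a stable DRE–CYP1A2 promoter construct in human hepatoma cells. Treatment lasts 24 hr at 37 C; detection uses One-Glo after 30 min at room temperature.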

[19] = qHTS assay for small molecule agonists of the antioxidant response element (ARE) signaling pathway measured by Nrf2-dependant transcriptional activity (AID 720636; active = well fitted curve in the direction sought with a large enough effect in the repeat runs; an effect the other way counts as inactive or inconclusive;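 also: HepG2 cells with an ARE-driven luciferase reporter; % of control where 0% means no effect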)
Method in brief: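 First, ARE-luc HepG2 cells attached for 6 hr at 37 C in 1% dialyzed FBS medium. Next, compound or DMSO was added and incubated 16 hr. Finally, ONE-Glo reagent was added and luminescence measured after 30 min.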

[20] = qHTS assay for cell viability of the p53RE-bla HCT-116 cell line (AID 743292); also: % is scaled to controls: 0 for no effect and ±100 for the full control effect; nearly all actives have a fitted effect of over 55% in size
Method in brief: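 Quantitative high-throughput format: compounds in DMSO were pinned onto p53RE-bla HCT-116 cells (4,000/well) and incubated 16 h at 37 C. Total intracellular ATP, read by CellTiter-Glo luminescence, reflects viable cell number.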

Retinoic acid receptor RXR-alpha (Homo sapiens), sequence (P19793 whole entry, looked up): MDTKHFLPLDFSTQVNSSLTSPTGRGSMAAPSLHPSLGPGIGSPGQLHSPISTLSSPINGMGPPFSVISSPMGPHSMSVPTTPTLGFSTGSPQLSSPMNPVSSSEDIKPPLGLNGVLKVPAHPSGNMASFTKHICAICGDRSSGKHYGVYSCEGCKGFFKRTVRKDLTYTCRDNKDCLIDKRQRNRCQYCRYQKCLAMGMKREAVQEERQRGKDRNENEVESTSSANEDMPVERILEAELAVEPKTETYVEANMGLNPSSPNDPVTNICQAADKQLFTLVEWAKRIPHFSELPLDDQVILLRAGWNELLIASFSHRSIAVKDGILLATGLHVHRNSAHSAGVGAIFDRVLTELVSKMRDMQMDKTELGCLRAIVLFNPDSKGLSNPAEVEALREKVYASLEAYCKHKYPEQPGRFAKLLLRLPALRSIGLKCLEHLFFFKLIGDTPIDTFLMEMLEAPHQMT
Peroxisome proliferator-activated receptor alpha (Homo sapiens), sequence (Q07869 whole entry, looked up): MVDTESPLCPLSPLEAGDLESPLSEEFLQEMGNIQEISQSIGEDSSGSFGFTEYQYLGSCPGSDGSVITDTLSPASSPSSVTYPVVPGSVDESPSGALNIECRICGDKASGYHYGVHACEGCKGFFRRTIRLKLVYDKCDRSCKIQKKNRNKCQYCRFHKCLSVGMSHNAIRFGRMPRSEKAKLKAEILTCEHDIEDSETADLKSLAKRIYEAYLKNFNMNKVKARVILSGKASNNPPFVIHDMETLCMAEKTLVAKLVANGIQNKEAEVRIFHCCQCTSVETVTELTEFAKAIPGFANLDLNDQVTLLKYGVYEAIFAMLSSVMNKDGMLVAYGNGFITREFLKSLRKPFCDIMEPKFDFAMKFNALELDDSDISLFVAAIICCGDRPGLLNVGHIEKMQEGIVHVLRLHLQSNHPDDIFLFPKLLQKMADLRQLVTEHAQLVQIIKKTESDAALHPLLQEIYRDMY
Nuclear receptor subfamily 1 group I member 2 (Rattus norvegicus), sequence (Q9R1A7 whole entry, looked up): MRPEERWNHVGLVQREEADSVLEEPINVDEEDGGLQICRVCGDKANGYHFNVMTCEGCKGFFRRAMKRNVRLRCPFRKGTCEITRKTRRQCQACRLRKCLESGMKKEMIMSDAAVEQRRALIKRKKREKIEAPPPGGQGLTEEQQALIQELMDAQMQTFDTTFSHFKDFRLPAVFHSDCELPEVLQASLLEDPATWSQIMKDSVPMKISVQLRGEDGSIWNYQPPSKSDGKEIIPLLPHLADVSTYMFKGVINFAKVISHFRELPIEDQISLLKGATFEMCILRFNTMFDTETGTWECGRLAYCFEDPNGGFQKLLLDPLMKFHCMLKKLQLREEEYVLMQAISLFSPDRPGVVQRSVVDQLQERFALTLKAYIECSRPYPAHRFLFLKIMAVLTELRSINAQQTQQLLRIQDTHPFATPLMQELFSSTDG
Estrogen receptor (Homo sapiens), sequence (P03372 whole entry, looked up): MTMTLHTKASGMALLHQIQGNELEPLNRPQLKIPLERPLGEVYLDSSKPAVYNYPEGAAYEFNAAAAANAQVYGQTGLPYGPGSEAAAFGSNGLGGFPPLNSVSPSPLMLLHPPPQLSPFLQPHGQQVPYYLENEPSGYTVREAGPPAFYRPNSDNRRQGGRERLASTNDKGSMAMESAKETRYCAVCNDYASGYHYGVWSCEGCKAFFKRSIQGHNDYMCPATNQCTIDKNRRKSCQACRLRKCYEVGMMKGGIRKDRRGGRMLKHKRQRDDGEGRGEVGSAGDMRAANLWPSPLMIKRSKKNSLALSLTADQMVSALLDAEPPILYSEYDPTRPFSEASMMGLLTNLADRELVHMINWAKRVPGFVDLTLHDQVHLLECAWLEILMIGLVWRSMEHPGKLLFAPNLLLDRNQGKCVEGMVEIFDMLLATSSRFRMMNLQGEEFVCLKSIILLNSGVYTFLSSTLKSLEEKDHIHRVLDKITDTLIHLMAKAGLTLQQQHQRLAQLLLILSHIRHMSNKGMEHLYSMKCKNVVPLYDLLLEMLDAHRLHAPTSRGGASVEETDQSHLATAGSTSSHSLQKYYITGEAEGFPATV
Peroxisome proliferator-activated receptor gamma (Homo sapiens), sequence (P37231 whole entry, looked up): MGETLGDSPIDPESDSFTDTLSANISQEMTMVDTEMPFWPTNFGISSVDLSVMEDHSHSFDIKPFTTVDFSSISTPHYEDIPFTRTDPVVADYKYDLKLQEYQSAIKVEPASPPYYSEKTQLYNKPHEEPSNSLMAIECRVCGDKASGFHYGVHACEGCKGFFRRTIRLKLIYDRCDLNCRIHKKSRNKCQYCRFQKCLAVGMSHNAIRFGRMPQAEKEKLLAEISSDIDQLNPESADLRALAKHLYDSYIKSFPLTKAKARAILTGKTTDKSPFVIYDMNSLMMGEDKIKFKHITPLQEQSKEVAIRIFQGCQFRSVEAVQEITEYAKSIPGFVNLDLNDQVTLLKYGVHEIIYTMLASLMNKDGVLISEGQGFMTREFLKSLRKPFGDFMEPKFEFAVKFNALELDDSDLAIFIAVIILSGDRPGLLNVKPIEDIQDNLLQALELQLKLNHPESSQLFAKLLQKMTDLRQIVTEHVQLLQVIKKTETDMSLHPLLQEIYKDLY
Glucocorticoid receptor (Homo sapiens), sequence (P04150 whole entry, looked up): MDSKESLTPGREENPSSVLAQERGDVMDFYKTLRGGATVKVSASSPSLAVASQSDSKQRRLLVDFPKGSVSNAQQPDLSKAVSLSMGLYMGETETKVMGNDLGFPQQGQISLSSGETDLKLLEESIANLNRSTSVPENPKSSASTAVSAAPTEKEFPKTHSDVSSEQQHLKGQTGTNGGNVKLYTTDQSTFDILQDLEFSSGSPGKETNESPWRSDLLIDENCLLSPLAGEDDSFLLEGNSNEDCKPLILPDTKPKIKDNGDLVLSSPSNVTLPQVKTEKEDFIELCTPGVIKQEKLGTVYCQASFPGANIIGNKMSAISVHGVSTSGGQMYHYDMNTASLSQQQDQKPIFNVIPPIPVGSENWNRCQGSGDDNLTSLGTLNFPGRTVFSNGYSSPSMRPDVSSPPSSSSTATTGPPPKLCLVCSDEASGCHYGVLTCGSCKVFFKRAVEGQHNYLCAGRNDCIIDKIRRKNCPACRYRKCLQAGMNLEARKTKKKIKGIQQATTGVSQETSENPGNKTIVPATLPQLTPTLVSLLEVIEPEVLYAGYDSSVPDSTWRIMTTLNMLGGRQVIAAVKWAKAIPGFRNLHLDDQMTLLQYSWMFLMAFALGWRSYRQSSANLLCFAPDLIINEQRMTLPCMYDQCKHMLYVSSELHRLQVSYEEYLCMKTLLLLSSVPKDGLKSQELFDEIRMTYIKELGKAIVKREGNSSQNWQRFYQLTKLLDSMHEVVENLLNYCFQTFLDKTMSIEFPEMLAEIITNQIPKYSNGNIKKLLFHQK
Thyroid hormone receptor beta (Homo sapiens), sequence (P10828 whole entry, looked up): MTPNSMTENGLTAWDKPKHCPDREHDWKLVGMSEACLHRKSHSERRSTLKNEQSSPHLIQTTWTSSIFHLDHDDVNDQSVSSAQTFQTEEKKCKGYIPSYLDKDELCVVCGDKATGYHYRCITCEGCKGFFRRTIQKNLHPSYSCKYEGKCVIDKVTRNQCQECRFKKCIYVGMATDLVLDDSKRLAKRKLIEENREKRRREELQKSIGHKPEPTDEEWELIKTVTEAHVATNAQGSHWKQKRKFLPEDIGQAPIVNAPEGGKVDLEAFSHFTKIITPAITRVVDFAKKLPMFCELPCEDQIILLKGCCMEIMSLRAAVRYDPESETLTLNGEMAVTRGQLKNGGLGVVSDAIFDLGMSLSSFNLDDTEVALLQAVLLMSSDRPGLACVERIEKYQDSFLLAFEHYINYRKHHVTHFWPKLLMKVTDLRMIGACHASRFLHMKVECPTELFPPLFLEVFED
Peroxisome proliferator-activated receptor delta (Homo sapiens), sequence (Q03181 whole entry, looked up): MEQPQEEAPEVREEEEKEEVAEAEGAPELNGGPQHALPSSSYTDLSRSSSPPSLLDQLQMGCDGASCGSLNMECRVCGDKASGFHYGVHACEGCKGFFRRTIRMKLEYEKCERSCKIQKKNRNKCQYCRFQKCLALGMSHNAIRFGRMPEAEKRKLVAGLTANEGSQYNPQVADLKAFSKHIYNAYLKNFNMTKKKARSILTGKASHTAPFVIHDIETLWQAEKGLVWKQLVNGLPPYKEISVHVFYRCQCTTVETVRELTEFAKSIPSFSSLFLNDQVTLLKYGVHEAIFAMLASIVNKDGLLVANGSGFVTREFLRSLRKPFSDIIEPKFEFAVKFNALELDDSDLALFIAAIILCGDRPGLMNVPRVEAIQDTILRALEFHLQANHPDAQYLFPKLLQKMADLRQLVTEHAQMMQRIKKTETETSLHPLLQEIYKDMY

SMILES | Potency [1] | Potency [2] | Potency [3] | max response [4] | Potency [5] | max response [6] | Potency [7] | Potency [8] | max response [9] | max response [10] | activation [11] | max response [12] | max response [13] | max response [14] | max response [15] | outcome [16] | outcome [17] | activation [18] | Potency [19] | Potency [20]
CCCCCC1CCC(=O)O1 (centres undefined) | inactive | inactive | inactive | 31.3% | inactive | -5.36% | inactive | inactive | -5.89% | 2.03% (inactive) | -1.34% (inactive) | -1.42% (inactive) | 1.26% (inactive) | -7.91% (inactive) | 2.69% (inactive) | inactive |  |  |  | 
CC(C)C(=O)OCC(C)(C)C(O)C(C)C (centres undefined) | inactive | inactive | inactive | 1.76% | inactive | 6.96% | inactive | inactive | -13.9% | -10.9% (inactive) | -1.26% (inactive) | -0.497% (inactive) | -3.28% (inactive) | -9.28% (inactive) | -1.98% (inactive) | inactive | inactive | -2.96% (inactive) | inactive | inactive
CC(C)c1ccc(C(C)C)cc1 | inactive | inactive | inactive |  |  | -15.2% | inactive | inactive | -15.9% | 9.54% (inactive) |  | -2.48% (inactive) | 2.58% (inactive) | 4.22% (inactive) | -0.628% (inactive) | inactive | inactive | 0.903% (inactive) | inactive | inactive
Cn1c(=O)[nH]c(=O)n(C2CCCCC2)c1=O | inactive | inactive | inactive |  |  | -3.38% | inactive | inactive | -9.26% | 5.47% (inactive) | -1.18% (inactive) | -0.628% (inactive) | -9.94% (inactive) | -7.06% (inactive) | 1.25% (inactive) | inactive | inactive | -1.1% (inactive) | inactive | inactive
c1ccc2c(c1)Cc1ccccc1-2 | inactive | inactive | inactive |  |  | -12.1% | inactive | inactive | -16.6% | -2.65% (inactive) | -1.09% (inactive) | -0.262% (inactive) | -7.29% (inactive) | -4.41% (inactive) | -3.34% (inactive) | inactive | inactive | 1.34% (inactive) | inactive | inactive
CCCCCCCCCCO | inactive | inactive | inactive |  |  | -3.16% and -6.7% | inactive | inactive | -1.67% and -3.39% | 6.68% (inactive) and -9.14% (inactive) | -0.272% (inactive) and -0.916% (inactive) | -0.236% (inactive) and 5.87% (inactive) | -7.77% (inactive) and 2.22% (inactive) | -9.96% (inactive) and -5.95% (inactive) |  |  |  | -1.2% (inactive) and 0.559% (inactive) | inactive | inactive
